The test addresses T1, BATF;JUNB (human;human, UniProt Q16520;P17275 1-125;148-347, |).
T1 sequence 1: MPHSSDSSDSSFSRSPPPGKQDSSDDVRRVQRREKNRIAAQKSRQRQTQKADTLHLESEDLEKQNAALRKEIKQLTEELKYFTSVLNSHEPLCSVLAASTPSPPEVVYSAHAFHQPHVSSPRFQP
T1 sequence 2: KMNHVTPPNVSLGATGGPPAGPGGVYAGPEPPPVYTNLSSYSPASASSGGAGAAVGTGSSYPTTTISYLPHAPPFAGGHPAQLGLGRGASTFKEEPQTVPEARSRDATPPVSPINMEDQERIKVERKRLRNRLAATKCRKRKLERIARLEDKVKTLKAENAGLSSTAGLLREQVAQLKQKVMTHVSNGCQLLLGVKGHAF
Put plainly: Spec-seq (EMSA and sequencing of bound and unbound bands); 100 nM BATFx-JUNB, 1 uM dsDNA library, 50 mM K acetate, 20 mM Tris-acetate, 10 mM Mg acetate, 100 ug/ml BSA, pH 7.9, 10% glycerol, 30 min on ice; native 9% PAGE at 4 C; low values mean tight binding. The note with it: protein: recombinant;recombinant; tags: N-terminal mCherry-TEV, cleaved off;C-terminal 6His; copies: 1;1; dsDNA, one strand shown. The essentials:
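The protein, at 100 nM, was incubated with 1 μM double-stranded degenerate DNA library for 30 min on ice in NEB Cutsmart buffer with 10% glycerol, then resolved by native 9% PAGE at 4 °C. Excised bound and unbound bands were PCR-barcoded and Illumina-sequenced, and each sequence's relative binding energy in kT is −ln of its bound/unbound read-count ratio.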
A general note: Mobility shift assays separate free from complexed probe on a gel.
On to “GATAGTCTCATTTTCACCCCGTGAAATGACACAATTGTTCCATTACAGTATCTGT”, for which the binding signal was 0.0803 kT. For “GATAGTCTCATTTTCACCCCGTGAAATGAGTGAGTTGTTCCATTACAGTATCTGT” the value was -0.103 kT; for “GATAGTCTCATTTTCACCCCGTGAAATGATTCATTTGTTCCATTACAGTATCTGT”, -0.784 kT. For “GATAGTCTCATTTTCACCCCGTGAAATGAGTAATTTGTTCCATTACAGTATCTGT”, the binding signal was -0.4 kT. For the sequence “GATAGTCTCATTTTCACCCCGTGAAATAAGTCATTTGTTCCATTACAGTATCTGT”, the binding signal was -0.248 kT.

In the case of “GATAGTCTCATTTTCACCCCGTGAAATGAGTGATTTGTTCCATTACAGTATCTGT”, the binding signal was found to be 0.0243 kT. On to “GATAGTCTCATTTTCACCCCGTGAAATGAGTCGATTGTTCCATTACAGTATCTGT”, for which the binding signal is -0.215 kT. Consider “GATAGTCTCATTTTCACCCCGTGAAATGACTGATTTGTTCCATTACAGTATCTGT”, for which the binding signal was -0.224 kT. The figure for “GATAGTCTCATTTTCACCCCGTGAAATGAAGTCATTGTTCCATTACAGTATCTGT” is -0.461 kT; for “GATAGTCTCATTTTCACCCCGTGAAATGGCGTCATTGTTCCATTACAGTATCTGT” it is -0.631 kT; for “GATAGTCTCATTTTCACCCCGTGAAACTCAGTCATTGTTCCATTACAGTATCTGT” it is -0.328 kT. “GATAGTCTCATTTTCACCCCGTGAAATGAGCCAATTGTTCCATTACAGTATCTGT”: the binding signal was 0.591 kT. Consider “GATAGTCTCATTTTCACCCCGTGAAATGACGCATTTGTTCCATTACAGTATCTGT”, for which the binding signal is -0.475 kT. Consider “GATAGTCTCATTTTCACCCCGTGAAATGTCGTCATTGTTCCATTACAGTATCTGT”, for which the binding signal was -0.357 kT. With “GATAGTCTCATTTTCACCCCGTGAAATTGAGTCATTGTTCCATTACAGTATCTGT”, the binding signal was -0.981 kT.

The values are drawn from PMC5869772, “Quantitative profiling of BATF family proteins/JUNB/IRF hetero-trimers using Spec-seq”.
